IL-1B inflam inh – qHTS for Inhibitors of Inflammasome Signaling: IL-1-beta AlphaLISA Primary Screen; activity change, % at 57.5 µM; 360,000 tested, 4.7% active; THP-1 LPS/ATP IL-1B secretion, AlphaLISA, 16 h; hits give low values; in the data active means activity change below about -50%; inconclusive means mostly about -30% to -49%; further: on the % scale 0 is the no-effect control and ±100 the full control effect
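THP-1 cells pretreated 1 hr with compounds (up to 57.5 uM final), then stimulated with LPS (250 ng/mL final) plus ATP (1.25 mM final); secreted IL-1B measured by AlphaLISA after 16 hr, decreased signal indicating inhibition.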
DT40 TDP1 CPT – qHTS for Inhibitors of human tyrosyl-DNA phosphodiesterase 1 (TDP1): qHTS in cells in presence of CPT. Potency, µM (series often up to 46.2 µM), inactives show at the highest dose activity change, negative = growth inhibition, actives largely listed as inhibitors. AID 686979, 2013. 420,000 tested, 12% active. chicken DT40 Tdp1-/-;hTDP1 cells + 20 nM CPT, ATP luminescence, 48 h; further: potency means the concentration at half of the fitted maximal effect; on the % scale 0 is the no-effect control and ±100 the full control effect; nearly all actives have a fitted effect of over 55% in size
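Chicken DT40 Tdp1-/- cells stably complemented with human TDP1 were seeded at 400 cells/well in medium containing 20 nM camptothecin, exposed to pin-transferred compounds, and grown at 37 °C for at least 48 hr. Viability was read as ATP luminescence.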
HepG2 tox – qHTS for Inhibitors of TGF-b: Cytotox Counterscreen; HepG2 CAGA-GFP viability, ATP luminescence, 18 h; Potency, µM (titrated, usually from 46.1 µM), for inactives: top-dose activity change, negative = cytotoxicity, usual class: cytotoxic; 410,000 tested, 0.76% active; AID 588856, 2011; further: potency means the concentration at half of the fitted maximal effect
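CellTiter-Glo luminescence gave cytotoxicity after 18 hours at 37 degrees C. The cells were HepG2 CAGA-GFP in 1% FBS DMEM, stimulated with 500 pg/mL TGF-beta after compound addition. %Activity was normalised to no-cell wells (complete cell-killing) and DMSO (no toxicity), and curves were fitted and classified.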
DT40 TDP1 no CPT – qHTS for Inhibitors of human tyrosyl-DNA phosphodiesterase 1 (TDP1): qHTS in cells in absence of CPT; DT40 Tdp1-/- hTDP1 cells, no CPT, ATP luminescence, 48 h; Potency, µM (highest dose often 46.2 µM), inactives show top-dose activity change, negative = growth inhibition, most hits filed as inhibitors; 420,000 tested, 15% active; further: potency means the concentration at half of the fitted maximal effect; on the % scale 0 is the no-effect control and ±100 the full control effect; nearly all actives have a fitted effect of over 55% in size
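Camptothecin absent (DMSO only). Human TDP1-complemented DT40 knockout cells, 400 cells/well, 37 °C for minimum 48 hr; ATP measured via CellTiter-Glo, 30 min dark incubation, luminescence.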
TGFb SMAD3 inh – qHTS for Inhibitors of TGF-b; HepG2 CAGA-GFP TGF-b/SMAD3 reporter, GFP fluorescence, 18 h; TGF-beta stimulated, 500 pg/mL final; Potency, µM (series often up to 46.1 µM), inactives show at the top dose activity, negative = inhibition, hits mostly inhibitors; 410,000 tested, 1.2% active; further: potency means the concentration at half of the fitted maximal effect; on the % scale 0 is the no-effect control and ±100 the full control effect; nearly all actives have a fitted effect of over 65% in size
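Per well, imaged GFP fluorescence of HEPG2 CAGA-GFP cells gives the signal; cells get compound, then TGF-beta (500 pg/mL final), 18 h at 37 degrees C; %Activity versus -TGF-beta and +DMSO controls.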
ASM inhibitor – Inhibitors of Secretory Acid Sphingomyelinase (S-ASM): qHTS. Potency, µM (doses to about 57.5 µM), inactives show top-dose activity change, negative = inhibition, actives largely listed as inhibitors. placental ASM, HMU-PC fluorogenic substrate, 60 min. Sphingomyelin phosphodiesterase (Homo sapiens), P17405. AID 504937, 2011. 340,000 tested, 0.006% active; further: potency means the concentration at half of the fitted maximal effect
Target sequence (P17405 47-631 limits assumed): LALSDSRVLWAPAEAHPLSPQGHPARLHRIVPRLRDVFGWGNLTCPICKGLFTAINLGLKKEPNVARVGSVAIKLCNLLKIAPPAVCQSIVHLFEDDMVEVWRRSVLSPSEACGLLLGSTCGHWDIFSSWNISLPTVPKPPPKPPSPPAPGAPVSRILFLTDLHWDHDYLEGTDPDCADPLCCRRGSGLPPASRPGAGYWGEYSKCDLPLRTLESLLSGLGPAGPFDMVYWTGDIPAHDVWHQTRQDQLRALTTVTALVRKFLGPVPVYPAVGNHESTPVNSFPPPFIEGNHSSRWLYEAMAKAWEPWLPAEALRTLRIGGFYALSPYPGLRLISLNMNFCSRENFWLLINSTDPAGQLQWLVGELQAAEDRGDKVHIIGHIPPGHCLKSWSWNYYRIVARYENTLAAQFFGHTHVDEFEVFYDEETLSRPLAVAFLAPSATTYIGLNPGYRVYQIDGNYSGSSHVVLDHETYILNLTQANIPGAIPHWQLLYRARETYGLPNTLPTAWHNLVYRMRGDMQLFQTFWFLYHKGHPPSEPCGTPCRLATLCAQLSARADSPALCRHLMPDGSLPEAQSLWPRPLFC
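Steps: dispense placental human ASM, pin compound, wait 10 min at room temperature, add HMU-PC0 substrate at 9 uM final, incubate 60 min at 37 °C, add stop solution raising pH to 10, read fluorescence.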
Active calls of the source: *; ? = inconclusive; nt = no result given; ! = not confirmed by another sample. Rows were chosen to be rich in hits. Some 19% of all compounds tested hit in one or more screens of this group. Unless noted, the call rests on the fitted dose curve; in most records, active means well fitted curve in the direction sought with a large enough effect; inconclusive means small, poorly fitted or top-dose-only effect, or another doubt; inactive means no such curve, though single readings can be large; an effect the other way counts as inactive or inconclusive.

SMILES	IL-1B inflam inh	DT40 TDP1 CPT	HepG2 tox	DT40 TDP1 no CPT	TGFb SMAD3 inh	ASM inhibitor
O=[N+]([O-])c1cccnc1N1CCCCC1	8	-2%	-23%	5%	?	-3%
Cc1c(C(=O)NCc2ccc(F)cc2)sc(=O)n1Cc1ccc(Cl)c(Cl)c1	-86*	?	-24%	?	?	nt
Cc1ccc(OCc2nc3ccccc3n2C(C(=O)NC(C)(C)C)c2ccccc2)cc1 (stereo not drawn)	-2	?	nt	?	nt	nt
C#CCOCCOCCOCCNc1nc(N2CCN(C(=O)CCCCCCCCCCNC(=O)[C@@H](CCSC)n3cc(CCO)nn3)CC2)nc(N2CCN(C(=O)CCCCCCCCCCNC(=O)[C@@H]([C@H](C)O)n3cc(C)nn3)CC2)n1	?	6.5µM*	-16%	9.2µM*	-13%	4%
CN1C(C(=O)Nc2ccccn2)C(=O)c2sc(Cl)cc2S1(=O)=O (stereo not drawn)	nt	7%	nt	8%	nt	nt
CN(CC(=O)Nc1ccc(Cl)c(C(F)(F)F)c1)C(=O)c1ccc2c(c1)NC(=O)CS2	-24	?	-9%	23µM*	?	-19%
COC1C=COC2(C)Oc3c(C)c(O)c4c(O)c(c(CN5CCN(C)CC5)c(O)c4c3C2=O)NC(=O)C(C)=CC=CC(C)C(O)C(C)C(O)C(C)C(OC(C)=O)C1C (stereo not drawn)	-6	23µM*	8%	21µM*	-9%	-2%
CCOn1c(=O)c(-c2cccc(Br)c2)[n+]([O-])c2ccccc21	-10	1%	-2%	-17%	-5%	17%
Cc1cc2nc(-c3ccc(SCC(=O)Nc4nccs4)nc3)[nH]c2cc1C	-15	16µM*	-36%	16µM*	14%	16%
COc1ccc2c(COC(=O)c3cccc(S(=O)(=O)NCC(C)C)c3)cc(=O)oc2c1	20	?	11%	?	2%	-3%
Cc1oc(-c2ccc(Cl)cc2)nc1CN1CCC(C(=O)N2CCc3ccccc3C2)CC1	-10	23µM*	-14%	18µM*	-2%	-9%
Cc1ccc(-c2ccc(CCC(=O)O)n2-c2cccc(C)c2C)cc1	nt	-15%	-23%	-20%	?	nt
CCOc1ccc(NC(=S)Nc2cccc3ccccc23)cc1	-6	?	-6%	-14%	0%	-3%
NS(=O)(=O)c1ccc2nc(-c3ccccc3)c(-c3ccccc3)nc2c1	8	-2%	0%	-8%	-2%	12%
CCN1CCN(c2cc(C)c3cc(NC(=O)CCC(=O)Nc4ccc(OC)c(OC)c4)ccc3n2)CC1	-6	-1%	-10%	-23%	22%	261%
O=C(NCCN1CCCC1)c1ccc2c(c1)N(Cc1ccc(F)cc1)C(=O)c1ccccc1S2=O (stereo not drawn)	-24	?	-6%	?	-13%	-2%
COc1cc([N+](=O)[O-])cc(/C=N/NC(=O)c2cc(C)nc3ccccc23)c1O	52	?	-43%	?	-10%	-15%
CN(C)CCCN1c2ccccc2Sc2ccccc21	?	16µM*	-7%	18µM*!	7%	-1%
Cc1nnc(NC(=O)CSC2CCCCC2)s1	3	1.8µM*	-3%	5.8µM*	-1%	-2%
COc1ccc(C(=O)CSc2nnc(CN3CCCCC3)n2-c2ccc(Cl)cc2)cc1OC	-13	?	-3%	21µM*	0%	1%
Cc1ccc(C(C[N+](=O)[O-])c2c(N)n(C)c(=O)n(C)c2=O)cc1 (stereo not drawn)	?	3.7µM*	-90%	5.2µM*	?	-1%
CCc1ccc(C(=O)c2cn(CC(=O)Nc3ccc(F)c(F)c3)c3cc(OC)c(OC)cc3c2=O)cc1	nt	21µM*	-22%	16µM*	?	nt
CCCN(CC(=O)Nc1ccccc1C)C(=O)c1ccc(N2CCCCC2)c([N+](=O)[O-])c1	-2	-5%	-7%	?	-8%	-8%
CCOC(=O)CC1COCCN1C(=O)c1ccc2oc(Cc3ccccc3)nc2c1 (stereo not drawn)	22	-18%	1%	-18%	-2%	-2%

Screens as filed in PubChem.
